From PubChem BioAssay AID435005 (Broad Institute, 2010) come the findings set out here.

SMILES strings stand for the structures. The whole screen tested about 300,000 compounds, of which about 2,400 (0.8%) were called active. The sample as a whole holds a higher share of actives than the screen did. Values without a mark were called inactive.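 The calls were made as follows: active = Every replicate reaches about 75%, or at least half do and their mean reaches it too (limit read from the data); inconclusive = At least half of replicates reach the limit but their mean does not; inactive = Under half of replicates reach the limit.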

A short description of the test: inhibitors of cytokine-induced beta cell apoptosis, primary screen, luminescence (AID 435005).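 Also: 0% = cytokine-treated negative control wells and 100% = positive control rescue; higher means more ATP so stronger rescue from cytokine killing.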 The following applies: INS-1E cytokine-induced death, ATP luminescence, 48 h; active compounds read high; percent of positive-control rescue, neutral wells zero; concentration not given here.
As for `O=C(CN1C(=O)NC2(CCCCCC2)C1=O)Nc1ccc([N+](=O)[O-])cc1`, the protection from apoptosis was 0.997%.

As to `O=C(CSc1ccccc1)Nc1cccc(S(=O)(=O)N2CCCCC2)c1`, the protection from apoptosis is -5.41%.

As to `OCCNc1nc(Nc2ccc(Cl)c(Cl)c2)nc2ccccc12`, the protection from apoptosis was 89.8% (active).

`O=C(NCCCN1CCOCC1)c1cn(-c2ccccc2)nc1-c1ccc(F)cc1`: the protection from apoptosis was -0.73%.

As to `COc1cccc2sc3cc(NCC[C@@H]4CCCN4C)ccc3c(=O)c12`, the protection from apoptosis is -2.22%.

Consider `Cc1nn(-c2ccccc2)c(C)c1NC(=O)COc1ccc(Cl)cc1Cl`, for which the protection from apoptosis is 0.164%.

As for `COc1ccccc1-c1sc2ccccc2c1C#CC1(O)CCCCC1`, the protection from apoptosis is -12%.

For the compound `O=C1COc2ccc(C(=O)COC(=O)c3ccccc3Cl)cc2N1`, the protection from apoptosis is -5.54%.

On to `O=C(Cc1nc2ccccc2[nH]c1=O)c1ccc(Cl)cc1`, for which the protection from apoptosis was -0.338%.

Turning to `COc1ccc(OC)c(-c2csc(NC(=O)COC(=O)C3CC3)n2)c1`, the protection from apoptosis is -4.15%.

For `FC(F)(F)c1nc2ccccc2nc1N/N=C/c1ccc(Cl)cc1`, the protection from apoptosis is 7.12%.

`O=C(CNC(=O)c1ccco1)NNC(=O)c1ccc(Br)cc1`: the protection from apoptosis was -6.27%.

For the compound `COc1ccc(C2CC(c3ccc(C)cc3)Nc3nc(N)nn32)cc1` (stereo not given), the protection from apoptosis is -2.94%.

Turning to `O=C(/C=C/c1ccc([N+](=O)[O-])o1)NNC(=O)c1ccc(F)cc1`, the protection from apoptosis was 93.8% (active).

Turning to `CC(C)(C)Nc1nc(-c2ccccn2)nc2ccccc12`, the protection from apoptosis is 118% (active).

For `CCOC(=O)c1ccc(NC(=O)Cn2nnc(-c3ccc(C)cc3)n2)cc1`, the protection from apoptosis was 3.31%.

As to `O=C1N[C@H](Cc2c[nH]c3ccccc23)COC(=O)[C@H](Cc2ccc(F)cc2)C/C=C\C[C@H]1CC(=O)N(CCO)Cc1ccccc1`, the protection from apoptosis was -0.37%.

For `Fc1ccc2cnc(-c3ccccc3)cc2c1`, the protection from apoptosis is -4.87%.

In the case of `CCN1CCN(C(c2cccnc2)c2cc(Cl)c3cccnc3c2O)CC1` (stereo not given), the protection from apoptosis was 92.4% (active).

As for `Cc1ccc(C(=O)Nc2ccn(C)n2)cc1`, the protection from apoptosis was -7%.

`CCOc1ccc2nc(NC(=O)c3cc([N+](=O)[O-])ccc3N3CCOCC3)sc2c1`: the protection from apoptosis was 32.1%.

On to `Cc1ccc(SCc2c(C(=O)N/N=C/C3CC=CCC3)nnn2-c2nonc2N)cc1` (stereo not given), for which the protection from apoptosis was -2.44%.

As for `CCOC(=O)C1=C(CN2CCc3ccccc32)NC(=O)NC1c1ccc(Cl)cc1` (stereo not given), the protection from apoptosis was -0.812%.

Regarding `COc1ccc(S(=O)(=O)N(C)C[C@@H]2Oc3ccc(NC(=O)Nc4c(C)noc4C)cc3C(=O)N([C@H](C)CO)C[C@@H]2C)cc1`, the protection from apoptosis was 4.1%.

Consider `O=C1/C(=C\c2cccnc2)CN(Cc2ccccc2)C/C1=C\c1cccnc1`, for which the protection from apoptosis was 83.8% (active).

In the case of `CC(C#N)OC(=O)c1cccnc1SCC(=O)Nc1ccc2c(c1)OCO2` (stereo not given), the protection from apoptosis is 3.24%.

On to `CCCN(CC(=O)Nc1ccccc1C)C(=O)c1ccc2[nH]c3c(c2c1)CC(C)CC3` (stereo not given), for which the protection from apoptosis is 8.11%.

`Cc1cccc(N=C2NN=C(c3c[nH]c4ccccc34)CS2)c1`: the protection from apoptosis was 22.1%.

For `Cn1c(=O)[nH]c(=O)c2c1nc(N1CCN(C(c3ccccc3)c3ccccc3)CC1)n2CCO`, the protection from apoptosis was 99.9% (active).

For the compound `Cc1cccc(NC(=S)Nc2ccc(Cl)c(Cl)c2)c1`, the protection from apoptosis is 2.17%.

In the case of `COCCN(Cc1ccccc1)C(=O)Cc1ccc(S(=O)(=O)N2CCOCC2)s1`, the protection from apoptosis is -6.29%.

On to `Clc1cccc(N=C2NN=C(c3ccc4c(c3)OCCO4)CS2)c1`, for which the protection from apoptosis was 83.6% (active).

For `Cc1cc(C(=O)NC2CCCc3c2cnn3-c2cccc(C)c2C)c(C)o1` (stereo not given), the protection from apoptosis was 41.6%.

Regarding `CCOC(=O)[C@H]1[C@H]2COc3cc(OC)ccc3[C@@H]2N2C(=O)CN(Cc3ccc(Cl)cc3)C(=O)[C@@]12C`, the protection from apoptosis was -0.794%.

As for `Cc1ccc2nc(-c3ccc(NC(=O)c4cccnc4)cc3)oc2c1`, the protection from apoptosis is 106% (active).

Turning to `Cc1cc(NC(=O)CN2C(=O)NC(CC(C)C)C2=O)no1` (stereo not given), the protection from apoptosis was -6.09%.

Regarding `COc1cccc(/C(C)=N/Nc2ncc(Cl)cc2Cl)c1`, the protection from apoptosis is -0.169%.

For `CCOc1ccc(-n2c(O)c(/C=N/c3ccnn3Cc3ccncc3)c3ccccc3c2=O)cc1`, the protection from apoptosis is -6.16%.

On to `CC(OC(=O)c1c(F)cccc1F)C(=O)NCCC1=CCCCC1` (stereo not given), for which the protection from apoptosis was -3.37%.

As to `CC1CCCCC1NCC(=O)Nc1ccccc1C(=O)Nc1ccccc1` (stereo not given), the protection from apoptosis was 4.75%.

Turning to `O=C(CNC(=O)c1ccccc1F)OCC(=O)c1c[nH]c2ccccc12`, the protection from apoptosis is -14.7%.

For the compound `Oc1ccccc1CN1CCN(C(c2ccccc2)c2ccccc2)CC1`, the protection from apoptosis is 0.217%.

Turning to `COc1ccc(OCC(=O)NNC(=O)C2CCC2)cc1`, the protection from apoptosis was -4.44%.

Turning to `O=S(=O)([N-]c1nc2ccccc2nc1-[n+]1ccc(Cc2ccccc2)cc1)c1ccc(Br)s1`, the protection from apoptosis is 118% (active).

Regarding `Cc1oc2c(c1C(=O)N1CCOCC1)C(=O)c1ccccc1C2=O`, the protection from apoptosis was 108% (active).

As to `COc1cccc(NC(=O)COC(=O)c2ccc3ccccc3n2)c1`, the protection from apoptosis was -5.49%.

On to `CCN1/C(=C\c2ccc3ccccc3[n+]2CC)Sc2cc(C)ccc21`, for which the protection from apoptosis was 106% (active).

Consider `CN(CC(=O)NCC(c1ccccc1)N1CCCC1)S(=O)(=O)c1ccc(Cl)cc1` (stereo not given), for which the protection from apoptosis was -2.83%.

Turning to `O=C(Cc1ccccc1)Nc1ccc(NC(=O)c2cccnc2)cc1`, the protection from apoptosis was -0.0371%.

As to `COc1ccc(-c2nn(-c3ccccc3)cc2/C=C\C(=O)Nc2ccc(C(=O)O)cc2)cc1`, the protection from apoptosis was 8.98%.

Take `COc1ccccc1NC(=O)COC(=O)CNC(=O)C1CCCCC1`: the protection from apoptosis was -4.98%.

On to `CC(=O)C[C@H](O)CC(=O)[C@@H]1OC(=O)[C@@H](C)C/C=C\Cc2ccccc21`, for which the protection from apoptosis is -6.43%.

With `C=CCC[C@@H](Cc1ccc(F)cc1)C(=O)OC[C@@H](C)NC(=O)[C@H](CC=C)CC(=O)N(CCO)Cc1ccccc1`, the protection from apoptosis was -3.2%.

For the compound `CCCCN(C(=O)C1=NN(c2cc(C)ccc2C)C(=O)CC1)c1c(N)n(CCC)c(=O)[nH]c1=O`, the protection from apoptosis was 1.47%.

Consider `CCNC(=S)N1CCN(S(=O)(=O)c2ccc(Cl)s2)CC1`, for which the protection from apoptosis is -2.64%.

For `COc1ccc(CC(=O)Nc2nc(-c3ccc(F)c(F)c3)cs2)cc1OC`, the protection from apoptosis was 97.5% (active).

As to `CCN(CC)CCOc1ccc2c(c1)C(=NNC(=O)c1ccccn1)c1cc(OCCN(CC)CC)ccc1-2`, the protection from apoptosis was 107% (active).

Consider `CCCSc1ccc([C@H]2N[C@@](Cc3ccccc3)(C(=O)OC)[C@H]3C(=O)N(C)C(=O)[C@@H]23)cc1`, for which the protection from apoptosis is -4.97%.

`c1ccc2cc(CCCc3cc4ccccc4cn3)ncc2c1`: the protection from apoptosis was -10.4%.

As for `Cc1cc(C(=O)NNC(=O)c2ccccc2O)c(C)o1`, the protection from apoptosis was -1.18%.
